Experimental data taken from paper PMC6664820, “Novel natural and synthetic inhibitors of solute carriers SGLT1 and SGLT2” (Pharmacology Research & Perspectives, 2019).
The whole screen tested about 1,900 compounds, of which about 40 (2%) showed an effect of 50% or more. Many of the other results were omitted from the sample, so strong results are more common in it than they were.

Target: human SGLT1 (hSGLT1) (human, UniProt P13866)
Experiment: primary screen, percent of control activity; higher = less effect of the substance
Set-up: single well
Conditions: 50 µM
Experimental: Two days before the assay, CHO‐wild type and CHO‐hSGLT1 cells were seeded in maintenance medium at 25 000 cells/well in clear‐bottom black 96‐well cell culture plates. Before the assay, cells were washed 3 times with 150 μL/well D‐glucose free DMEM with 0.3% (w/v) BSA. Library compounds at 50 μmol/L (singlicate) prepared in D‐glucose free DMEM with 160 μmol/L 1‐NBD‐glucose and 0.3% (w/v) BSA and negative controls (triplicate) were added at 100 μL/well and placed in a humidified incubator at 37°C with 5% CO2 for 90 minutes. Next, cells were washed 3 times with DMEM with 0.3% (w/v) BSA (150 μL/well). Care was taken to remove all medium after the last wash. Finally, 1‐NBD‐glucose was extracted from the cells by adding 10 μL/well isopropanol and orbital shaking for 5 minutes at 600 rpm, followed by incubation in the dark for 30 minutes. Fluorescence was measured on a Tecan Infinite M200 Microplate Reader (Tecan, Männedorf, Switzerland) with excitation at 445 nm and emission at 525 nm. The amount of 1‐NBD‐glucose taken up by the CHO‐wild type or CHO‐hSGLT1 cells in the presence or absence of test compounds was interpolated from 1‐NBD‐glucose calibration standards. The background uptake by CHO‐wild type was subtracted from the uptake by CHO‐hSGLT1. Background corrected uptake with test compound was expressed as a percentage of corrected uptake without test compound.

Sequence of human SGLT1 (hSGLT1) (P13866 whole entry, looked up): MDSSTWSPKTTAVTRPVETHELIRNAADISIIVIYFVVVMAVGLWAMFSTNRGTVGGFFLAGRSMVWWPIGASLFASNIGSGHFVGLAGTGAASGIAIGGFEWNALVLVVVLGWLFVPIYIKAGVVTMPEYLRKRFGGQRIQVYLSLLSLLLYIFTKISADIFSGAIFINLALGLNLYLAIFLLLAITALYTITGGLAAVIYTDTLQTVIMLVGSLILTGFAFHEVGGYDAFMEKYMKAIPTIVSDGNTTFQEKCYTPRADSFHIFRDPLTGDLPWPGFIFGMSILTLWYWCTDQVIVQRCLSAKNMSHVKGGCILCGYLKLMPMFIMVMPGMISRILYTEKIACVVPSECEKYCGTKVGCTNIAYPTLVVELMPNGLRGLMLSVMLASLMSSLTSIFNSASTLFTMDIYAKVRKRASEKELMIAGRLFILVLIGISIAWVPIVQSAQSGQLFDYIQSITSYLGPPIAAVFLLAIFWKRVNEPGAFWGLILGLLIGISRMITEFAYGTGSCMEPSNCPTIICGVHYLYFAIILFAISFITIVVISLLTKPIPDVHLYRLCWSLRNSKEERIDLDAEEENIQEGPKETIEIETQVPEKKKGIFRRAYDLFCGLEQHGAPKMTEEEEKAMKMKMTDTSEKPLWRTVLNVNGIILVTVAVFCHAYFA

Row | SMILES | NORMALIZED SGLT1 ACTIVITY (%)
1 | CN(C)CCCN1c2ccccc2Sc2ccccc21.Cl | 38%
2 | C[C@@H]1[C@H]2[C@H](O[C@@H]3O[C@H](CO)[C@@H](O)[C@H](O)[C@H]3O)OC=C(C(=O)O)[C@H]2C[C@@H]1O | 123%
3 | COc1ccc2c(c1)[C@@]1(C)CC[C@@H](O)C[C@@H]1CC2 | 116%
4 | N.N.[Cl][Pt][Cl] | 90%
5 | CNC(C)[C@@H]1CC[C@@H](N)[C@@H](OC2[C@@H](N)C[C@@H](N)[C@H](OC3OC[C@](C)(O)[C@H](NC)[C@H]3O)[C@H]2O)O1.O=S(=O)(O)O (stereo partly drawn) | 95%
6 | CCCc1nc2c(C)cc(-c3nc4ccccc4n3C)cc2n1Cc1ccc(-c2ccccc2C(=O)O)cc1 | 171%
7 | Nc1ccc(S(=O)(=O)NC(=O)c2ccccc2)cc1 | 100%
8 | CCOc1nc2cccc(C(=O)OC(C)OC(=O)OC3CCCCC3)c2n1Cc1ccc(-c2ccccc2-c2nnn[nH]2)cc1 (stereo not drawn) | 36%
9 | CO[C@@]1(NC(=O)C(C(=O)[O-])c2ccc(O)cc2)C(=O)N2C(C(=O)[O-])=C(CSc3nnnn3C)CO[C@@H]21.[Na+].[Na+] (stereo partly drawn) | 97%
10 | CC(=O)O[C@@H]1CC2C(C)(C)CCC(=O)[C@]2(C)C2CC[C@@]3(C)[C@H](c4ccoc4)OC(=O)C4OC43[C@@]21C (stereo partly drawn) | 126%
11 | O=C(O)c1cc2cc(Cl)ccc2[nH]1 | 238%
12 | COc1cc(O)c(C(=O)c2ccccc2)cc1O | 235%
13 | O=C(O)c1cn(C2CC2)c2cc(N3CCNCC3)c(F)cc2c1=O | 76%
14 | O=c1ccc2cc(O)c(O)cc2o1 | 134%
15 | Cc1cccc(CN2CCN(C(c3ccccc3)c3ccc(Cl)cc3)CC2)c1.Cl.Cl (stereo not drawn) | 133%
16 | CCCCCc1c2c(cc(O)c1C(=O)O)OC(=O)c1c(cc(OC)cc1C(=O)CCCC)O2 | 152%
17 | C=C[C@H]1CN2CC[C@H]1C[C@H]2[C@H](O)c1ccnc2ccccc12 | 77%
18 | CCC1(c2ccc(N)cc2)CCC(=O)NC1=O (stereo not drawn) | 108%
19 | NS(=O)(=O)c1cc2c(cc1C(F)(F)F)NC(Cc1ccccc1)NS2(=O)=O (stereo not drawn) | 125%
20 | OCCN1CCN(CCCN2c3ccccc3Sc3ccc(Cl)cc32)CC1 | 17%
21 | C[C@H]1O[C@@H](O[C@H]2[C@@H](O)C[C@H](O[C@H]3[C@@H](O)C[C@H](O[C@H]4CC[C@@]5(C)[C@H](CC[C@@H]6[C@@H]5CC[C@]5(C)[C@@H](C7=CC(=O)OC7)CC[C@]65O)C4)O[C@@H]3C)O[C@@H]2C)C[C@H](O)[C@@H]1O | 111%
22 | C[C@@H]1C(=O)O[C@H]2[C@H]1CC[C@@]1(C)C=CC(=O)[C@@]3(C)O[C@@]213 | 96%

Row | SMILES | NORMALIZED SGLT1 ACTIVITY (%)
23 | Oc1ccc(Cl)cc1Cc1cc(Cl)ccc1O | 590%
24 | CC(=O)Oc1ccc(/C=C/c2cc(OC(C)=O)cc(OC(C)=O)c2)cc1 | 222%
25 | COc1ccc2[nH]cc(CCN)c2c1.Cl | 120%
26 | O=[N+]([O-])c1ccc(O)c([N+](=O)[O-])c1 | 145%
27 | CNC(C)[C@H](O)c1ccccc1.Cl (stereo partly drawn) | 106%
28 | CN(C)CC/C=C1\c2ccccc2Sc2ccc(Cl)cc21.Cl | 87%
29 | COc1ccc(C(=O)CC(=O)O)c2c1C=CC(C)(C)O2 | 115%
30 | CCOP(=S)(OCC)SCSCC | 47%
31 | CCCCCCCCCCCCCCCCCC(=O)O.CC[C@H]1OC(=O)[C@H](C)[C@@H](O[C@H]2C[C@@](C)(OC)[C@@H](O)[C@H](C)O2)[C@H](C)[C@@H](O[C@@H]2O[C@H](C)C[C@H](N(C)C)[C@H]2O)[C@](C)(O)C[C@@H](C)C(=O)[C@H](C)[C@@H](O)[C@]1(C)O | 106%
32 | O=C(O[C@@H]1Cc2c(O)cc(O)cc2O[C@@H]1c1cc(O)c(O)c(O)c1-c1c([C@H]2Oc3cc(O)cc(O)c3C[C@H]2OC(=O)c2cc(O)c(O)c(O)c2)cc(O)c(O)c1O)c1cc(O)c(O)c(O)c1 | 99%
33 | CCN1CCCC(OC(=O)C(c2ccccc2)c2ccccc2)C1.Cl (stereo not drawn) | 90%
34 | O=C(Cn1ccnc1[N+](=O)[O-])NCCO | 119%
35 | Oc1c(Cl)cc(Cl)c2cccnc12 | 48%
36 | COC(=O)Nc1nc2ccc(S(=O)c3ccccc3)cc2[nH]1 (stereo not drawn) | 125%
37 | Cl.Nc1c(Br)cc(Br)cc1CNC1CCC(O)CC1 (stereo not drawn) | 99%
38 | CCC(CCC(C)[C@H]1CCC2C3CC=C4C[C@@H](O)CC[C@]4(C)C3CC[C@@]21C)C(C)C (stereo partly drawn) | 106%
39 | CC(=O)[C@H]1CCC2C3CCC4=CC(=O)CC[C@]4(C)C3CC[C@@]21C (stereo partly drawn) | 38%
40 | CC(C)CCCC(C)[C@H]1CCC2C3CC=C4C[C@@H](O)CC[C@]4(C)C3CC[C@@]21C (stereo partly drawn) | 120%
41 | CCOP(=S)(OCC)SCn1c(=O)oc2cc(Cl)ccc21 | 57%
42 | Cc1ccsc1/C=C/C1=NCCCN1C.O=C(O)CC(O)(CC(=O)O)C(=O)O | 91%
43 | CC1(C)C2CC(=O)O[C@@]3(C)C4=CC(=O)O[C@@H](c5ccoc5)[C@]4(C)CCC3[C@@]2(C)C=C[C@H]1O (stereo partly drawn) | 132%
44 | CCCCc1nc(Cl)c(CO)n1Cc1ccc(-c2ccccc2-c2nnn[nH]2)cc1 | 249%

Row | SMILES | NORMALIZED SGLT1 ACTIVITY (%)
45 | CCN(CC)C(C)CN1c2ccccc2Sc2ccccc21.Cl (stereo not drawn) | 46%
46 | CC(=O)Oc1ccccc1C(=O)O | 112%
47 | CC(=O)O[C@@H]1CC2C(C)(C)C(=O)C3OC3[C@]2(C)C2CC[C@@]3(C)[C@H](c4ccoc4)OC(=O)C4OC43[C@@]21C (stereo partly drawn) | 138%
48 | C[C@H]1OC(n2cc(F)c(=O)[nH]c2=O)C(O)[C@@H]1O (stereo partly drawn) | 112%
49 | Cc1ccc2c(Cl)cc(Cl)c(O)c2n1 | 100%
50 | C[N+](C)(C)CCCCCC[N+](C)(C)C.[Br-].[Br-] | 95%
51 | COc1ccc2c(c1)OC/C(=C/c1ccc(O)c(O)c1)C2=O | 249%
52 | CC(=O)O[C@@H]1CC(=O)[C@@]2(C)C(CC(=O)[C@]3(C)C2CC[C@@]2(C)[C@H](c4ccoc4)OC(=O)C4OC423)C1(C)C (stereo partly drawn) | 92%
53 | CCCCCCCCCCCCC[N+](C)(C)Cc1ccccc1.[Cl-] | 40%
54 | CC(=O)[O][Hg][c]1ccccc1 | 4%
55 | C1CCC(C(CC2CCCCN2)C2CCCCC2)CC1.O=C(O)/C=C\C(=O)O (stereo not drawn) | 1%
56 | CSc1ccc2c(c1)C(N1CCN(C)CC1)Cc1ccccc1S2.O=C(O)/C=C\C(=O)O (stereo not drawn) | 115%
57 | CN1CCCN=C1COC(=O)C(O)(c1ccccc1)C1CCCCC1.Cl (stereo not drawn) | 43%
58 | COc1ccc(C(=O)c2ccccc2)c(O)c1 | 26%
59 | CC(CN(C)C)CN1c2ccccc2CCc2ccccc21.O=C(O)/C=C\C(=O)O (stereo not drawn) | 51%
60 | CC(CCC(=O)O)[C@H]1CCC2C3C(C[C@H](O)[C@@]21C)[C@@]1(C)CC[C@@H](O)C[C@H]1C[C@H]3O (stereo partly drawn) | 89%
61 | CN(C)CCC=C1c2ccccc2CCc2ccccc21.Cl | 59%
62 | COc1c2ccoc2cc2oc(C)cc(=O)c12 | 165%
63 | ClC1=C(Cl)C2(Cl)C3C4C=CC(C4)C3C1(Cl)C2(Cl)Cl (stereo not drawn) | 96%
64 | Oc1c(Cl)cc(Cl)c(Cl)c1Cc1c(O)c(Cl)cc(Cl)c1Cl | -43%
65 | O=C1C=CC(=C(c2ccc(O)cc2)c2ccc(O)cc2)C=C1 | 78%
66 | COc1cc2ccc(=O)oc2c(OC)c1OC | 257%
